Screening data from PubChem.
HT1080NT lethal: kills 2HG-producing HT-1080-NT fibrosarcoma cells. Potency, µM (series often up to 46.1 µM), usual class: cytotoxic. 360,000 tested, 1.6% active. HT-1080-NT fibrosarcoma viability, CellTiter-Glo ATP luminescence, 48 h;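 also: NT is the 2HG producing partner of a matched IDH1 knockdown line; nearly all actives have a fitted effect of over 55% in size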
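Luminescent CellTiter-Glo readout after 48 hours of compound exposure at 37 degrees C defined viability of HT-1080-NT cells. Activity was normalized to DMSO wells and cell-free media wells; concentration-response curves were fitted and assigned curve classes.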
KB-3-1 cytotox: KB-3-1 parental cell cytotoxicity; KB-3-1 viability, CellTiter-Glo ATP luminescence, 72 h; Potency, µM (titrated, usually from 46.1 µM), hits mostly cytotoxic; 400,000 tested, 1.4% active; AID 1347075; also: nearly all actives have a fitted effect of over 60% in size
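KB-3-1 parental drug-naive adenocarcinoma cells in DMEM/10% FBS, incubated 72 h at 37 C with pin-transferred compounds across a concentration series. Viability by CellTiter-Glo luminescence; concentration-response curves fitted after normalization.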
HT1080 IDH1KD tx: toxicity to HT-1080 IDH1 knockdown cells (counter line) | HT-1080 IDH1 knockdown viability, ATP luminescence, 48 h | Potency, µM (series often up to 46.1 µM), actives largely listed as cytotoxic | 360,000 tested, 2% active
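Luminescent ATP read-out (CellTiter-Glo, 10 min at room temperature) after 48 h compound exposure at 37 °C gave viability of IDH1-knockdown HT-1080 cells. Activity was normalised to DMSO and cell-free wells, then fitted as concentration-response curves.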
TDP1 cell CPT: DT40-hTDP1 cell growth loss with CPT; chicken DT40 Tdp1-/-;hTDP1 cells + 20 nM CPT, ATP luminescence, 48 h; Potency, µM (titrated, usually from 46.2 µM), hits mostly inhibitors; 420,000 tested, 12% active; AID 686979; also: nearly all actives have a fitted effect of over 55% in size
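Cell growth measured by CellTiter-Glo luminescence after a minimum 48 h, 37 C compound exposure with 20 nM CPT in Tdp1-knockout DT40 cells stably expressing hTDP1, seeded 400/well; qHTS titration format.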
KB-V1 cytotox: kills drug-selected multidrug resistant KB-V1 cells. KB-V1 MDR cells viability, CellTiter-Glo, 72 h. 400,000 tested, 3.4% active. Potency, µM (titrated, usually from 46.1 µM), hits mostly cytotoxic; also: nearly all actives have a fitted effect of over 60% in size
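Cytotoxicity via CellTiter-Glo luminescence after 72 h compound exposure at 37 degrees C. Cells: drug-selected KB-V1 line, DMEM phenol-red free plus 10% FBS. Compounds tested at multiple concentrations; normalized data fitted to concentration-effect curves.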
TDP1 cell noCPT: qHTS for Inhibitors of human tyrosyl-DNA phosphodiesterase 1 (TDP1): qHTS in cells in absence of CPT. DT40 Tdp1-/- hTDP1 cells, no CPT, ATP luminescence, 48 h. Potency, µM (doses to about 46.2 µM), most hits filed as inhibitors. 420,000 tested, 15% active. AID 686978, 2013; also: nearly all actives have a fitted effect of over 55% in size
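A cellular qHTS used chicken DT40 cells lacking endogenous Tdp1 but carrying stably transfected human TDP1. Compounds were applied without camptothecin, and cell growth kinetics were judged by ATP-dependent luminescence after ≥48 hr.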
A number is an active result; n = inactive; u = inconclusive; x = no result shown; [ ] = remark or other dose. Rows were chosen to be rich in hits. Some 19% of all compounds tested hit in one or more screens of this group. Calls follow the shape of the dose curve; as a rule, active = well fitted curve in the direction sought with a large enough effect; inconclusive = small, poorly fitted or top-dose-only effect, or another doubt; inactive = no such curve, though single readings can be large; an effect the other way counts as inactive or inconclusive.

SMILES | HT1080NT lethal | KB-3-1 cytotox | HT1080 IDH1KD tx | TDP1 cell CPT | KB-V1 cytotox | TDP1 cell noCPT
C=C1C[C@H](OC(=O)C(C)(O)CCl)C2C(=C)C(=O)O[C@@H]2C2C1C[C@H](O)[C@]2(O)CCl (some centres undefined) | x | x | x | 1.5µM | x | 0.82µM
CCC(=O)N1CCc2cc(S(=O)(=O)NC(C(=O)NCCc3ccccc3)C(C)C)ccc21 (centres undefined) | x | n | x | n | n | u
Cc1ccc(C)c(S(=O)(=O)N2CCN(C(=O)CCc3nc4ccccc4c(=O)[nH]3)CC2)c1 | n | u | n | 21µM | n | 21µM
O=C(N/N=C/c1ccc[nH]1)c1ccc(O)cc1 | n | n | n | n | n | n
CCn1cc(Cl)c(C(=O)N2N=C(c3ccc4ccccc4c3)CC2c2ccccc2O)n1 (centres undefined) | u | 20.6µM | u | u | u | 14.6µM
O=C(N/N=C/c1ccc(Br)s1)c1ccccc1[N+](=O)[O-] | n | n | n | n | u | n
CC1CCCCC1NC(=O)c1cccc(S(=O)(=O)N2CCN(C)CC2)c1 (centres undefined) | n | u | n | n | n | n
COCCNC(=O)/C(C#N)=C/c1c(N2CCCCCC2)nc2c(C)cccn2c1=O | n | n | n | u | n | 15µM
Cc1ccc(C(=O)N(Cc2cc3cccc(C)c3nc2N2CCC(O)CC2)C2CC2)cc1 | x | x | x | n[9.04 µM] | x | 13µM
Cc1[nH]c2ccccc2c1C1(O)C(=O)N(Cc2ccccc2)c2ccc(Cl)cc21 (centres undefined) | x | n | x | 6.5µM | n | 5.2µM
COc1cccc(NC(=O)CCC2CCN(C(=O)c3cccc(NC(C)=O)c3)CC2)c1 | n | x | n | n | x | n
COc1ccc(NC(=O)c2cccn2-c2nnc(N3CCCCC3)s2)c(OC)c1 | x | n | x | u | n | u
CCOc1ccccc1NC(=O)Nc1cc(C(=O)NCc2ccc(C)cc2)ccc1N1CCCC1 | x | n | x | 8.2µM | n | 8.2µM
CCc1nc2ccc(C(=O)N3CCN(S(=O)(=O)CC)CC3)cn2c1N(CC)CCN(C)C | n | n | n | n | n | n
COc1cccc2c(C)nc(Nc3nc(CSc4nnc(C)s4)cc(=O)[nH]3)nc12 | n | n | n | 23µM | n | 18µM
O=S(=O)(c1ccc(Oc2ccc(S(=O)(=O)N3CCOCC3)cc2)cc1)N1CCOCC1 | n | u | n[9.24 µM] | u | 15µM | u
COc1ccccc1N1CCN(c2nc3c(C)cccn3c(=O)c2C=O)CC1 | n | n | u | n | 23µM | n
COc1ccc(CNC(=O)CCc2cn(Cc3cc(C)ccc3C)c3ccccc23)cc1OC | x | x | x | 4.6µM | x | 5.8µM
O=C(CCn1cccc1)NC1CCCc2ccccc21 (centres undefined) | n | n | n | n | n | n
CC(C)CCn1cnc2c(sc3nc4c(cc32)CSC(C)(C)C4)c1=O | n | n | n | u | u | 16.4µM
Cc1ccc(NC(=O)Cn2ncc(Cl)c(Cl)c2=O)cc1S(=O)(=O)N1CCCCC1 | u | u | u | 7.31µM | u | 3.26µM
